ADAM17 inh: ADAM17 inhibition, QFRET primary screen. P78536. recombinant ADAM17, EDANS/DABCYL FRET peptide cleavage. inhibition, % at 6.95 µM. hit rate 0.83% among 370,000. AID 720648;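 active means inhibition above the mean of compounds lying between control limits plus 3 SD, set per campaign, cut at about 8.5% in these data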
rRNA inh HTS: inhibits bacterial ribosomal RNA function over humanized ribosomes; GFP signal change (wild-type ribosome), % (no concentration beside the values); hit rate 1.6% among 350,000; E. coli WT GFP vs humanized-ribosome RFP mutants, fluorescence, 24 h; active compounds read low; DMSO median 0, no signal -100;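 active means significant combined selectivity score with lowered wild-type GFP, culture density cut under 30%, mutant RFP and density less affected; inactive means any of these conditions unmet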
ADAM10 inh: inhibitors of human ADAM10 | O14672 | recombinant ADAM10, EDANS/DABCYL FRET peptide cleavage, 3 h | inhibition, % at 7 µM | hit rate 0.62% among 370,000 | AID 720582;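 active means inhibition above a per-campaign cutoff equal to the mean of compounds falling between control-based bounds plus 3 SD, cut at about 20% in these data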
proKLK7 act: activates the human kallikrein-7 zymogen | P49862 | activation, % at 7 µM | hit rate 0.9% among 370,000 | purified proKLK7, EDANS-DABCYL substrate fluorescence; 100% is mature enzyme control, 0% vehicle;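 active means activation above the mean of all tested compounds plus 3 SD, computed per campaign excluding outliers beyond control limits, cut at about 13% in these data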
Target sequence (P49862 whole entry, looked up): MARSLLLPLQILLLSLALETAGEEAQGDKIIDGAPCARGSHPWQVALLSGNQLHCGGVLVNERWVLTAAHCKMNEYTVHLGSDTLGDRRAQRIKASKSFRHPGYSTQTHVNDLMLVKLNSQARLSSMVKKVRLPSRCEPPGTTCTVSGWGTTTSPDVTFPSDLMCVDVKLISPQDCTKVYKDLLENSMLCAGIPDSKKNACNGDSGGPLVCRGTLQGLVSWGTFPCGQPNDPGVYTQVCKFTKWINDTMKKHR
FGF22 binding: binders of recombinant human FGF22 by thermal shift | Q9HCT0 | SYPRO orange fluorescence; percent of sucrose octasulfate shift, DMSO zero | activity (Tm shift, normalised), % at 9.99 µM | hit rate 1.5% among 340,000;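 active means mean Tm shift, scaled 0 neutral to 100 positive control, at about 1.3% or above, every replicate too, limit read from the data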
Target sequence (Q9HCT0 whole entry, looked up): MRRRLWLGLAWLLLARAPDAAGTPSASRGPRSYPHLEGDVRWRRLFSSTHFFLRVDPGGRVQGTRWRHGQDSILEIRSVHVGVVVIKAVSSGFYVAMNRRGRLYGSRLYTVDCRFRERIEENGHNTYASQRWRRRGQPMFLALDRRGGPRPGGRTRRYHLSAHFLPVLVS
ADAM10 confirm: confirmation of inhibitors of human ADAM10. hit rate 1% among 2,100. inhibition, % at 6.95 µM. AID 743208. shares compounds with ADAM10 inh. ADAM10 QFRET peptide cleavage, EDANS fluorescence;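 active means inhibition above about 20% chosen separately for each screening run, limit read from the data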
ADAM17 ctr: inhibits human ADAM17 in ADAM10 exosite counter-screen. shares compounds with ADAM10 inh. ADAM17 QFRET peptide cleavage, EDANS fluorescence. inhibition, % at 6.95 µM. hit rate 0.5% among 2,100;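 active means mean triplicate inhibition above the solvent-only control wells' mean plus 3 SD, cut at about 12% in these data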
ADAM10 ctr: inhibits human ADAM10 in ADAM17 exosite counter-screen. hit rate 47% among 2,900. recombinant ADAM10, EDANS/DABCYL FRET peptide cleavage, 3 h. AID 743256. inhibition, % at 6.95 µM. shares compounds with ADAM17 inh;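 active means mean inhibition over the triplicate runs exceeds the activity threshold set in the earlier primary screen, cut at about 20% in these data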
ADAM17 confirm: confirmation of inhibitors of human ADAM17; shares compounds with ADAM17 inh; recombinant ADAM17, EDANS/DABCYL QFRET peptide cleavage; inhibition, % at 6.95 µM; hit rate 65% among 2,900; AID 743257;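 active means mean inhibition across replicates above the hit cutoff set in the primary screen, cut at about 8.5% in these data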
Hits are given with their value; . = inactive; / = no result shown. In the library only some 3.8% were active in any assay of this set; here they are far more common.

SMILES	ADAM17 inh	rRNA inh HTS	ADAM10 inh	proKLK7 act	FGF22 binding	ADAM10 confirm	ADAM17 ctr	ADAM10 ctr	ADAM17 confirm
Nc1ccc(N2CCN(Cc3ccccc3Cl)CC2)c(Cl)c1	.	/	21.6	.	/	.	.	/	/
COc1ccc(-n2nnnc2C(c2ccccc2OC(F)(F)F)N2CCC(n3c(=O)[nH]c4ccccc43)CC2)cc1 (stereo not given)	10.1	.	29.7	.	.	.	.	34.0	20.4
O=C(CNC(=O)OCc1ccccc1)NCC(=O)Nc1ccc(Br)cc1C(=O)c1ccccc1	.	/	.	.	/	/	/	/	/
CCOC(=O)[C@]12Cc3ccccc3[C@H]1N(C(C)C)C(=O)c1cc(OC)ccc12	.	.	.	.	.	/	/	/	/
CCOC(=O)c1c(C)n(Cc2ccccc2)c2ccc(OCC(O)Cn3nc(C)cc3C)cc12 (stereo not given)	11.6	/	33.2	.	/	.	.	/	/
C#CCCC[C@@H]1OC(=O)CNC(=O)C([C@@H](C)CC)NC(=O)[C@@H]2CCCN2C(=O)C([C@@H](C)CC)OC(=O)[C@H](Cc2ccccc2)N(C)C(=O)[C@H](C(C)C)NC(=O)C1(C)C (stereo not given in full)	.	.	.	.	.	/	/	/	/
COC(=O)C1=C(c2ccc(F)cc2OCc2ccccc2)C[C@@H]2CC[C@H]1N2C(=O)NCc1cccc(OC)c1	.	.	.	.	.	/	/	/	/
Cc1ccc(NP(=O)(Oc2ccccc2F)Oc2ccccc2F)cc1C	9.6	/	25.9	.	/	.	.	22.9	11.9
ClCCN(CCCl)c1ccc(C=NNc2ncccn2)cc1	.	.	.	.	.	/	/	/	/
COC(=O)C1=C(c2ccc(-c3ccccc3)c(F)c2)C[C@@H]2CC[C@H]1N2C(=O)NCCOc1ccc(OC)cc1	22.2	.	40.4	.	.	.	.	20.5	11.6
CCOC(=O)[C@@H]1[C@H]2COc3ccc(Br)cc3[C@@H]2N2C(=O)N(c3cccc(C)c3)C(=O)[C@]12C	.	.	20.2	.	.	.	.	/	/
COc1ccc(C#Cc2ccc([C@H]3[C@@H](CO)N4CCCCN(C(=O)Cc5cccnc5)C[C@@H]34)cc2)cc1	/	.	/	/	.	/	/	/	/
COC(=O)C1=C(c2ccc(F)cc2OCc2ccccc2)C[C@@H]2CC[C@H]1N2C(=O)NCCOc1ccccc1	.	.	.	.	.	/	/	/	/
COC(=O)C(O)(c1ccc(NC(=S)NC(=O)c2ccc(Cl)cc2Cl)c(C)c1)C(F)(F)F (stereo not given)	11.5	.	23.4	.	.	.	.	35.1	18.2
CN1[C@@H]2Cn3c(cccc3=O)[C@H]1[C@@H](C(=O)NCC1CC1)[C@@H]2CO	/	.	/	/	.	/	/	/	/
COc1cccc(-c2ccc3n(c2=O)C[C@H]2[C@H](CO)[C@@H](C(=O)O)[C@@H]3N2Cc2ccccc2F)c1	/	.	/	/	/	/	/	/	/
COC(=O)C(O)(c1ccc(NC(=S)NC(=O)c2ccc(Cl)cc2Cl)cc1)C(F)(F)F (stereo not given)	.	.	.	.	.	/	/	/	/
COC(=O)[C@@H]1[C@@H](CO)[C@@H]2Cn3c(ccc(/C=C/c4ccccc4)c3=O)[C@H]1N2CC1CCCC1	/	.	/	/	.	/	/	/	/
Cc1c(C(=O)c2cccc3ccccc23)c2cccc3c2n1[C@H](CN1CCOCC1)CO3	.	/	20.0	.	.	.	.	/	/
COC(=O)c1c(C)n(Cc2ccccc2)c2ccc(O)cc12	.	.	.	.	.	/	/	/	/
COC(=O)C1=C(c2ccc(F)cc2OCc2ccccc2)C[C@@H]2CC[C@H]1N2C(=O)NCc1cccc(C(F)(F)F)c1	15.6	.	23.8	.	.	.	.	.	13.0
COC(=O)C1=C(c2cccc(OCc3ccccc3)c2)C[C@@H]2CC[C@H]1N2C(=O)NCCOc1ccc(OC)cc1	10.2	.	25.8	.	.	.	.	.	13.8
COC(=O)[C@@H]1[C@@H](CO)[C@@H]2Cn3c(ccc(C4=CCCCC4)c3=O)[C@H]1N2C(=O)CC1CC1	/	.	/	/	.	/	/	/	/
COc1ccc(C#Cc2ccc([C@H]3[C@H]4CN(C(=O)Cc5ccncc5)CCCCN4[C@H]3CO)cc2)cc1	/	.	/	/	.	/	/	/	/
COC(=O)[C@@H]1[C@@H](CO)[C@@H]2Cn3c(ccc(-c4ccccc4)c3=O)[C@H]1N2S(=O)(=O)c1ccccc1C	/	.	/	/	.	/	/	/	/
SMILES	ADAM17 inh	rRNA inh HTS	ADAM10 inh	proKLK7 act	FGF22 binding	ADAM10 confirm	ADAM17 ctr	ADAM10 ctr	ADAM17 confirm
CC=Cc1ccc2n(c1=O)C[C@H]1[C@H](CO)[C@@H](C(=O)OC)[C@@H]2N1CC1CCCC1 (mixture of isomers)	/	.	/	/	/	/	/	/	/
Cc1cc(N=Nc2ccccc2C)ccc1N	.	.	22.9	.	.	.	.	/	/
COC(=O)C1=C(c2ccc(F)cc2OCc2ccccc2)C[C@@H]2CC[C@H]1N2C(=O)NCc1ccc(N(C)C)cc1	9.7	.	19.9	.	.	.	.	.	.
COC(=O)C1=C(c2ccc(F)cc2OCc2ccccc2)C[C@@H]2CC[C@H]1N2C(=O)NCCc1ccc(F)cc1	10.7	.	26.6	.	.	.	.	28.8	13.5
O=C(CNC(=O)OCc1ccccc1)Nc1ccc(Br)cc1C(=O)c1ccccc1	.	/	20.4	.	/	.	.	/	/
CCOc1cc(CNCCc2c[nH]c3ccccc23)cc(Cl)c1OCC	14.4	.	27.2	.	.	.	.	.	.
CCOC(=O)C(O)(c1ccc(N(CC)S(=O)(=O)c2ccccc2)cc1)C(F)(F)F (stereo not given)	13.6	/	27.0	.	/	.	.	.	.
CCCNC(=O)[C@H]1[C@H](CO)[C@H]2Cn3c(cccc3=O)[C@H]2N1C	/	.	/	/	.	/	/	/	/
COc1ccc(-n2nnnc2C(c2ccccc2OC(F)(F)F)N2CCC3(CC2)C(=O)NCN3c2ccccc2)cc1 (stereo not given)	9.4	.	24.7	.	.	.	.	30.6	15.2
O=C1C=CC(=O)C2C1C1(Cl)C(Cl)=C(Cl)C2(Cl)C1(Cl)Cl (stereo not given)	.	.	26.5	.	.	.	.	/	/
CCOC(=O)C1C2c3ccccc3O[C@@]1(C)N=C1SCC(=O)N12 (stereo not given in full)	.	.	.	.	.	/	/	/	/
